The campaign covered roughly 5,500 compounds. About 2,000 (36%) were called active. Roughly 18% stayed inconclusive and do not appear here. Cut-off read from the data, not from the text of the source: active = normalized growth mostly below about 0.91 (no sharp cut-off); inconclusive = no clear call, values can overlap the other calls; inactive = mostly above about 0.92. The list shows a part of the results.
Assay: chemical genetic growth profiling, strain panel (AID 1159580);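 note: tested at 20 µM; growth read once vehicle control cultures reached saturation at 30 °C; 1 = growth at the plate median or of vehicle wells; lower values mean less growth of the strain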
Settings: S. cerevisiae deletion strains, growth OD

Measured: normalized growth

Cc1ccc(-c2nn(-c3ccccc3)c(=O)c3ccccc23)cc1C
active: locus YEL061C, strain CIN8, active compounds read low 0.908 | locus YHR030C, strain SLT2, active compounds read low 0.504 | locus YLR039C, strain RIC1, active compounds read low 0.634 | locus YLR085C, strain ARP6, active compounds read low 0.736 | locus YLR262C, strain YPT6, active compounds read low 0.629 | locus YPR135W, strain CTF4, active compounds read low 0.612
inactive: locus YAL013W, strain DEP1, active compounds read low 0.953 | locus YBR229C, strain ROT2, active compounds read low 0.968 | locus YCL061C, strain MRC1, active compounds read low 0.967 | locus YDL101C, strain DUN1, active compounds read low 0.957 | locus YDR150W, strain NUM1, active compounds read low 0.978 | locus YGR078C, strain PAC10, active compounds read low 0.955 | locus YGR229C, strain SMI1, active compounds read low 0.984 | locus YHR087W, strain rtc3, active compounds read low 0.922 | locus YJL187C, strain SWE1, active compounds read low 0.979 | locus YJR043C, strain POL32, active compounds read low 0.998 | locus YJR075W, strain HOC1, active compounds read low 0.908 | locus YKL190W, strain CNB1, active compounds read low 0.977 | locus YLR058C, strain SHM2 (second series), active compounds read low 0.967 | locus YML094W, strain GIM5, active compounds read low 0.922 | locus YMR219W, strain ESC1, active compounds read low 0.962 | locus YMR263W, strain SAP30, active compounds read low 0.937 | locus YNL153C, strain GIM3, active compounds read low 0.992 | locus YNL298W, strain CLA4 (second series), active compounds read low 0.936 | locus YNL322C, strain KRE1, active compounds read low 0.964 | locus YNR030W, strain Alg12, active compounds read low 0.918 | locus YOL006C, strain TOP1, active compounds read low 0.804 | locus YPL055C, strain LGE1, active compounds read low 0.928 | locus YPL241C, strain CIN2, active compounds read low 0.917

Source: PubChem BioAssay AID1159580 (chemical genetic matrix, 2015)
